Test systems include SK-MEL-2 melanoma; EKVX NSCLC; SN12C renal; UO-31 renal; TK-10 renal; ACHN renal; CAKI-1 renal; CCRF-CEM leukemia; MOLT-4 leukemia; SR leukemia; RPMI-8226 leukemia; OVCAR-8 ovarian; OVCAR-5 ovarian; OVCAR-4 ovarian; SK-OV-3 ovarian; IGROV1 ovarian; OVCAR-3 ovarian; HS 578T breast; NCI/ADR-RES ovarian; A498 renal.
Common to all, as to assay: NCI-60 one-dose screen, 48 h (100 = growth as untreated, 0 = no growth, -100 = all killed)
What all share (conditions): 10 µM unless noted

This is part of a sample that, as a whole, favours compounds with a hit. Of some 83,000 tested, about 20% had one in any assay.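 In brief: 96-well plates, 48 h treatment, single concentration, percent growth endpoint.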 A number with no mark means an inactive call. Calls of active or inactive are those of the source. The calls were made as follows: active = growth percent below 10; inactive = the rest.

Consider `COc1ccc2c(c1)C1=NN(C(=O)CO)[C@H](c3ccc(OC(F)(F)F)cc3)[C@@H]1CC2`, for which the growth with SK-MEL-2 melanoma is 89.5%; in the test with EKVX NSCLC it was 94.3%; in the test with SN12C renal, 99.6%; with UO-31 renal it was 53.5%; in the test with TK-10 renal it was 162%; in the test with ACHN renal, 87.9%. Further, the growth in the test with CAKI-1 renal is 116%; in the test on CCRF-CEM leukemia it was 129%; in the test with MOLT-4 leukemia it was 86.9%; in the test on SR leukemia it was 69.2%; in the test with RPMI-8226 leukemia, 42.9%; with OVCAR-8 ovarian, 98%. Besides, the growth in the test on OVCAR-5 ovarian is 108%; with OVCAR-4 ovarian, 89.5%; in the test with SK-OV-3 ovarian it was 96.3%; in the test with IGROV1 ovarian, 72.3%; with OVCAR-3 ovarian it was 88.6%; with HS 578T breast, 85.7%. Also, the growth with NCI/ADR-RES ovarian is 85.5%.

Take `CC(=O)OC[C@H]1O[C@@H](n2c(=O)cc(N)[nH]c2=O)C(OC(C)=O)[C@@H]1OC(C)=O` (stereo partly specified): the growth in the test with SK-MEL-2 melanoma was 105%; in the test on EKVX NSCLC it was 104%; in the test with SN12C renal, 103%; in the test with UO-31 renal, 78.6%; in the test with TK-10 renal, 97.8%; with ACHN renal, 101%. For the same compound, the growth was 88.8% with CAKI-1 renal; 111% in the test with CCRF-CEM leukemia; 108% in the test with MOLT-4 leukemia; 106% in the test with SR leukemia; 103% in the test on RPMI-8226 leukemia; 99.4% in the test with OVCAR-8 ovarian. Also, the growth is 99.8% with OVCAR-5 ovarian; 110% in the test on OVCAR-4 ovarian; 106% with SK-OV-3 ovarian; 103% in the test on IGROV1 ovarian; 114% in the test with OVCAR-3 ovarian; 95.7% with HS 578T breast. For the same compound, the growth in the test on NCI/ADR-RES ovarian was 103%.

Consider `CC(C)(C)c1nn(-c2ccccc2)c2c1C(=O)CSC(c1ccccc1Cl)N2` (stereo unspecified), for which the growth in the test with SK-MEL-2 melanoma was 45.5%; in the test on EKVX NSCLC, 30.8%; in the test with SN12C renal, 53.8%; with UO-31 renal, 29.2%; with ACHN renal, 53.7%; in the test with CAKI-1 renal, 10%. Besides, the growth was 56.9% in the test with A498 renal; 11.4% in the test on CCRF-CEM leukemia; 20.9% with MOLT-4 leukemia; -13.8% (active) in the test on SR leukemia; 42.9% in the test on RPMI-8226 leukemia; 35.7% in the test on OVCAR-8 ovarian. Also, the growth was 46.8% with OVCAR-5 ovarian; 7.26% (active) in the test on SK-OV-3 ovarian; 30.3% with IGROV1 ovarian; 11.3% in the test on OVCAR-3 ovarian; 47.5% in the test with HS 578T breast; 0.0963% (active) in the test on NCI/ADR-RES ovarian.

Consider `CC(C)[C@@H]1C=C2CC[C@H]3[C@](C)(CN)CCC[C@]3(C)[C@H]2CC1`, for which the growth was 81.7% with SK-MEL-2 melanoma; 65.6% with EKVX NSCLC; 93% in the test on SN12C renal; 68.3% in the test on UO-31 renal; 80.5% in the test on ACHN renal; 78.7% in the test with CAKI-1 renal. For the same compound, the growth was 66.6% in the test with A498 renal; 71% in the test with CCRF-CEM leukemia; 49.4% in the test on MOLT-4 leukemia; 20.7% with RPMI-8226 leukemia; 82.3% with OVCAR-8 ovarian; 111% with OVCAR-5 ovarian. Moreover, the growth with SK-OV-3 ovarian is 113%; in the test on IGROV1 ovarian, 92.2%; with OVCAR-3 ovarian, 44.4%; in the test with HS 578T breast it was 74.6%; in the test with NCI/ADR-RES ovarian, 106%.

Take `Clc1ccc(Cl)c(N=Cc2ccc3c(c2)OCO3)c1`: the growth in the test on SK-MEL-2 melanoma is 109%; with EKVX NSCLC it was 98.8%; with SN12C renal, 105%; with UO-31 renal it was 86.6%; with ACHN renal it was 114%; with CAKI-1 renal it was 94.6%. For the same compound, the growth is 91.6% with A498 renal; 106% in the test with CCRF-CEM leukemia; 106% in the test with MOLT-4 leukemia; 114% in the test on SR leukemia; 99.9% with RPMI-8226 leukemia; 97.8% in the test with OVCAR-8 ovarian. The growth was 103% in the test with OVCAR-5 ovarian; 108% in the test with OVCAR-4 ovarian; 105% in the test on SK-OV-3 ovarian; 114% in the test with IGROV1 ovarian; 115% in the test with OVCAR-3 ovarian; 109% in the test with HS 578T breast. In the test with NCI/ADR-RES ovarian, the growth was 106%.

As to `CCCCCCCCN(CCCCCCCC)C(=O)CCl`, the growth in the test with SK-MEL-2 melanoma was 108%; in the test with EKVX NSCLC, 108%; in the test on SN12C renal, 93.8%; in the test with UO-31 renal it was 73.3%; in the test with ACHN renal, 100%; in the test with CAKI-1 renal, 44.9%. For the same compound, the growth in the test on A498 renal was 99.8%; in the test with CCRF-CEM leukemia, -33.4% (active); in the test with MOLT-4 leukemia, 90.6%; with SR leukemia, 83.1%; with RPMI-8226 leukemia, 106%; in the test with OVCAR-8 ovarian it was 89.4%. The growth in the test on OVCAR-5 ovarian is 120%; in the test with OVCAR-4 ovarian, 97%; in the test with SK-OV-3 ovarian it was 109%; in the test on IGROV1 ovarian it was -18.2% (active); with OVCAR-3 ovarian, 108%; with HS 578T breast, 85.1%. The growth in the test with NCI/ADR-RES ovarian was 94.7%.

As for `CC(C)[C@@]12C[C@@H](OC(=O)C3CO3)[C@@](C)(O1)[C@@H]1CC[C@@H](C)[C@H]1[C@@H]2OC(=O)/C=C/c1ccccc1` (stereo partly specified), the growth with SK-MEL-2 melanoma was 87.9%; in the test on EKVX NSCLC, 82.3%; in the test on SN12C renal it was 58.6%; in the test with UO-31 renal it was -3.56% (active); in the test on ACHN renal it was 5.97% (active); in the test with CAKI-1 renal it was 51.7%. Further, the growth in the test with A498 renal is -31.7% (active); with CCRF-CEM leukemia, 88.5%; with MOLT-4 leukemia, 79.9%; with SR leukemia, 74.6%; in the test on RPMI-8226 leukemia, 89.1%; with OVCAR-8 ovarian, 22.4%. Besides, the growth is 100% in the test on OVCAR-5 ovarian; 111% in the test on OVCAR-4 ovarian; 76.9% with SK-OV-3 ovarian; 74.6% in the test with IGROV1 ovarian; 90.4% in the test with OVCAR-3 ovarian; -21.2% (active) in the test with HS 578T breast.

`CCN1C(=O)N(CC)C2C1N=C(SC)N2/N=C/C=C/c1ccccc1OC` (stereo unspecified): the growth in the test on SK-MEL-2 melanoma is 26.5%; in the test with EKVX NSCLC, 23.4%; in the test with SN12C renal, 26.5%; in the test with UO-31 renal, 41.8%; with ACHN renal, 23.2%; with CAKI-1 renal, 25%. For the same compound, the growth in the test with A498 renal is 15.1%; in the test with CCRF-CEM leukemia, 12.5%; in the test on MOLT-4 leukemia it was 14.7%; in the test with SR leukemia, 13.3%; with OVCAR-8 ovarian, 10.9%; in the test on OVCAR-5 ovarian it was 37.2%. Moreover, the growth is 50.5% in the test with OVCAR-4 ovarian; 18.9% in the test with SK-OV-3 ovarian; 22.2% in the test on IGROV1 ovarian; -18.9% (active) in the test on OVCAR-3 ovarian; 59.2% with HS 578T breast.

Source of the values: PubChem BioAssay (NCI).
